Compound activity from PubChem.
This is a sample that favours compounds with a hit; in the whole collection about 9.2% have one here.
ELG1 genotoxic: inducers of genotoxicity in HEK293T ELG1-luciferase cells; AID 504466; Potency, µM (titrated, usually from 46 µM), without a hit: top-dose activity change, positive = activation, usual class: activators; actives 1.3% (n = 330,000); HEK293T ELG1-luciferase reporter, luminescence, 16 h; further: % of control where 0% means no effect; nearly all actives have a fitted effect of over 60% in size
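Genotoxic stress is detected as increased luminescence from luciferase-tagged ELG1 in HEK293T cells, measured with ONE-Glo after a 16 hr treatment at 37 °C.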
FLuc modulator: counter-screen for miR-21 project: firefly luciferase inhibitors or activators; purified FLuc, Km substrates, luminescence inhibition; Potency, µM (highest dose often 57.5 µM), without a hit: at the highest dose activity change, negative = inhibition, most hits filed as inhibitors; actives 6.9% (n = 360,000); AID 588342;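 further: plate controls were vehicle for no effect and reference inhibitor for full effect; nearly all actives have a fitted effect of over 55% in size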
Target sequence (P08659 whole entry, looked up): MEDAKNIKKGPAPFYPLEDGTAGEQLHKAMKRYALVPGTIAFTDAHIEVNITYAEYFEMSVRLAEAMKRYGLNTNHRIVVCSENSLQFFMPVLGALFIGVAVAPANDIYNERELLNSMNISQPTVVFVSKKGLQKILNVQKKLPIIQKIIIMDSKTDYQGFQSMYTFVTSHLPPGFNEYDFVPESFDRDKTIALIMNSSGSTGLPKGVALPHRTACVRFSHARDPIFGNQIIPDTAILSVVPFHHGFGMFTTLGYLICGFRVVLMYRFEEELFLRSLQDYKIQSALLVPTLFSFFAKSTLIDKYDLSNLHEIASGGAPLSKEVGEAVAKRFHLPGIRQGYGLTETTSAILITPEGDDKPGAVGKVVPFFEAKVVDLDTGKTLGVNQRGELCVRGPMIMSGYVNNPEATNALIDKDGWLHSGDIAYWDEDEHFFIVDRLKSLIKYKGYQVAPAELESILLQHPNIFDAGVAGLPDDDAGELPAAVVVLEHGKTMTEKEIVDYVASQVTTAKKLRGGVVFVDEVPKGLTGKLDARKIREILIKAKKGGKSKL
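Purified P. pyralis luciferase, 10 nM final, with Km-level 10 uM D-luciferin and 10 uM ATP in 50 mM Tris acetate pH 7.5, 10 mM Mg acetate, 0.01% Tween-20, 0.05% BSA; 6-point qHTS titration about 60 µM downward; luminescence read.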
NPC1 prom act: activates the NPC1 promoter. actives 2.4% (n = 320,000). AID 485313. Huh7 NPC1 promoter luciferase reporter, 24 h. Potency, µM (doses to about 9.22 µM), without a hit: at the top dose activation, most hits filed as activators; further: % of control where 0% means no effect; nearly all actives have a fitted effect of over 60% in size
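Stable NPC1-promoter luciferase Huh7 line; cpd (DMSO) 24 h, 37 °C, 5% CO2; Amplite luciferase reagent 10 min RT; luminescence readout. qHTS format.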
SMN2 splice enh: SMN2 splice variant enhancement; HEK293 SMN2-luciferase splicing reporter, luminescence, 30-36 h; actives 2.8% (n = 210,000); Potency, µM (titrated, usually from 46.1 µM), for the others: at the top dose activity change, positive = activation, hits mostly activators; AID 1458; further: % of control where 0% means no effect; nearly all actives have a fitted effect of over 55% in size
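qHTS luciferase splicing reporter: luminescence rises when SMN2 exon 7 is included in transfected HEK293 cells. Compound exposure lasted 30-36 h at 37C, with 4.5 mM final sodium butyrate as control, followed by a ONE-Glo read.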
Rab9 prom act: Rab9 promoter activation. actives 2.8% (n = 320,000). AID 485297. Huh7 Rab9 promoter-luciferase reporter, luminescence, 24 h. Potency, µM (top dose mostly 9.22 µM), for inactives: at the highest dose activation, negative = inhibition, usual class: activators; further: % of control where 0% means no effect; nearly all actives have a fitted effect of over 60% in size
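Cells were plated at 1500 per well in reduced-serum medium with 10% FBS and left 2 h. Compound in DMSO was then added for 24 h at 37 °C. Reporter signal was read by luminescence after 10 min with luciferase detection reagent.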
ELG1 repair inh: ELG1-dependent DNA repair inhibition | actives 2.3% (n = 330,000) | Potency, µM (titrated, usually from 46.1 µM), for inactives: top-dose activity change, negative = inhibition, actives largely listed as inhibitors | HEK293T ELG1-luciferase reporter, luminescence, 16 h; DNA damage induced by 5-fluorouridine; further: on the % scale 0 is the no-effect control and ±100 the full control effect; nearly all actives have a fitted effect of over 55% in size
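Quantitative HTS, concentration-response format. 2,000 cells/well co-treated with 5-fluorouridine and compound, 16 hr in 5% CO2 at 37 °C; ONE-Glo luminescence read after 30 min.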
* marks the source's active call; other numbers are inactive results; ? = inconclusive; . = not tested or not shown; [ ] = another dose, or the depositor's remark. The call rests on the fitted dose curve; in most records, active means well fitted curve in the direction sought with a large enough effect; inconclusive means small, poorly fitted or top-dose-only effect, or another doubt; inactive means no such curve, though single readings can be large; an effect the other way counts as inactive or inconclusive. Potency means the concentration at half of the fitted maximal effect.

SMILES	ELG1 genotoxic	FLuc modulator	NPC1 prom act	SMN2 splice enh	Rab9 prom act	ELG1 repair inh
COc1ccc(Nc2ncc(C(=O)Nc3cccc(Cl)c3)c3ccccc23)cc1	.	26.0%	.	10.6%	.	.
Cc1ccc(NC(=O)CSc2nc3ccc(NC(=O)COc4ccc(C)cc4)cc3s2)cc1	.	4.4%	.	.	.	.
C(=C/c1ccccc1)/c1ccccc1	.	.	.	16.9%	.	.
CN(C)S(=O)(=O)c1cccc(C(=O)NCCc2ccccc2)c1	11.6%	7.57µM*	0.794µM*	11.2µM*	1.41µM*	?
O=[N+]([O-])c1cccc(-c2nc(-c3ccccn3)no2)c1	?	4.78µM*	0.708µM*	.	0.398µM*	?
COc1ccccc1C(=O)NC(=O)Cn1nc(C)c([N+](=O)[O-])c1C	1.1%	-2.3%	-2.3%	.	-0.9%	0.5%
O=C(CCCOc1ccccc1)NN1C(=O)NC2(CCCCC2)C1=O	-0.3%	-1.9%	0.0%	.	1.6%	26.1%
Cc1cc(C)n2cc(CSc3nnc(SCc4cn5c(C)cc(C)nc5n4)s3)nc2n1	-0.6%	-1.1%	2.1%	11.6%	-3.6%	-13.0%
CC(C(=O)NC1C=CS(=O)(=O)C1)N1C(=O)/C(=C/c2cccc(Cl)c2)SC1=S (stereo not drawn)	2.6%	15.1µM*	-0.7%	.	0.3%	-9.3%
CC(C)(C)c1ccc(OCc2nnc(-c3ccccc3)o2)cc1	.	?	.	-0.6%	.	.
Cc1ccc(NC(=O)Nc2ccc3c(c2)OCO3)cc1F	9.2µM*	0.601µM*	1.12µM*	.	1.26µM*	?
Cc1cc(C)nc(NC(=O)c2ccc(Br)cc2)n1	-2.8%	2.0%	1.5%	.	-1.5%	1.4%
CC(C)(C)CN1CCC(Oc2cccc(C(=O)N3CCC[C@H]3CO)c2)CC1	-0.7%[9.26 µM]	2.3%	-4.2%	.	-3.7%	?
CC(C)(C)c1ccc(-c2nc(-c3ccncc3)no2)cc1	?	0.953µM*	0.398µM*	17.2%	0.447µM*	?
Cc1cc(C)cc(-n2c(C)cc(/C=N/NC(=O)CN(c3c(C)cccc3C)S(C)(=O)=O)c2C)c1	-1.6%	0.1%	-1.2%	17.4%	-34.8%	-3.2%
O=C(Nc1ccc2oc(=O)ccc2c1)c1cc2ccccc2o1	?	7.57µM*	2.51µM*	3.55µM*	1.58µM*	?
CC(C)(C)c1ccc(C(=O)CC(=O)c2cc(Cl)ccc2O)cc1	?	-4.8%	22.6%	-87.9%	-2.0%	1.2%
CC(C)NC(=O)CSc1nc2ccccc2c(=O)n1Cc1ccc(C(=O)NC(C)C)cc1	.	-0.9%	.	.	.	.
COc1ccc(/C=C/C(=O)Nc2sc(C)c(C)c2C(=O)O)cc1	.	1.35µM*	.	1.0%	.	.
CN(C(=O)/C=C/c1cnc2ccccc2c1)C1CCCCC1	-0.9%	4.26µM*	1.58µM*	3.16µM*	1.12µM*	?
CCOc1ccc(NC(=O)c2ccc(NC(=O)COC(=O)Cc3ccc(OC)cc3)cc2)cc1	?	-0.5%	3.55µM*	11.2µM*	2.51µM*	?
O=[N+]([O-])c1cc(F)c2cccnc2c1O	-11.2%	-2.3%	-0.9%	.	1.9%	20.6µM*
COc1cccc(/C=C/c2ccc3cccc(O)c3n2)c1	23.1µM*	1.51µM*	?	.	17.1%	?
Cc1cc2oc(=O)cc(CN(C)Cc3cccc(F)c3)c2cc1Cl	2.5%	-6.1%	1.0%	.	-4.1%[1.84 µM]	2.4%
C=CCn1c(SCc2ccc(Cl)cc2)nc2cc(C(=O)N3CCC(C(N)=O)CC3)ccc2c1=O	-3.9%	-1.2%	-1.9%	12.3%	-3.7%	8.2µM*
CC(=O)c1ccc([N+](=O)[O-])c(CS(=O)(=O)c2ccccc2)c1	-5.5%	-0.7%	-2.3%	.	0.2%	6.7%
O=C(Cc1ccccc1)Nc1ccc(SC(F)F)cc1	12.3%	16.9µM*	3.98µM*	11.2µM*	3.16µM*	?
CCOc1ccc(NC(=O)N2CCC(CN3CCCCCC3)CC2)cc1	.	-6.7%	.	.	.	.
Cn1c(N)c(C(=O)COC(=O)c2ccc(OC(F)F)cc2)c(=O)n(C)c1=O	-3.2%	-2.7%	-2.4%	.	0.6%	0.5%
